CYP2C9 act: human CYP2C9 activators, primary screen, biochemical, luminescence; recombinant CYP2C9, luciferin-H conversion; hits give high values; factor 1 = untreated enzyme, 0 = blocked; activation factor at 5 µM; 96,000 compounds, 1.4% hits;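 active = activation factor of 2 or more for CYP2C9 at a 5 µM dose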;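 note: 0 = sulfaphenazole-blocked wells and 1 = vehicle-only wells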
CYP2C19 activ: human CYP2C19 activators, primary screen, biochemical, luminescence; recombinant CYP2C19, luciferin-H EGE luminescence; hits give high values; 0 = fully inhibited enzyme, 1 = untreated enzyme; activation factor at 5 µM; 96,000 tested, under 10 active; AID 1025, 2008;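 active = activation factor of at least 2 at 5 µM in the primary screen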;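 note: 0 = wells with 2.5 mM tranylcypromine and 1 = vehicle-only wells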
Target sequence (P33261 whole entry, looked up): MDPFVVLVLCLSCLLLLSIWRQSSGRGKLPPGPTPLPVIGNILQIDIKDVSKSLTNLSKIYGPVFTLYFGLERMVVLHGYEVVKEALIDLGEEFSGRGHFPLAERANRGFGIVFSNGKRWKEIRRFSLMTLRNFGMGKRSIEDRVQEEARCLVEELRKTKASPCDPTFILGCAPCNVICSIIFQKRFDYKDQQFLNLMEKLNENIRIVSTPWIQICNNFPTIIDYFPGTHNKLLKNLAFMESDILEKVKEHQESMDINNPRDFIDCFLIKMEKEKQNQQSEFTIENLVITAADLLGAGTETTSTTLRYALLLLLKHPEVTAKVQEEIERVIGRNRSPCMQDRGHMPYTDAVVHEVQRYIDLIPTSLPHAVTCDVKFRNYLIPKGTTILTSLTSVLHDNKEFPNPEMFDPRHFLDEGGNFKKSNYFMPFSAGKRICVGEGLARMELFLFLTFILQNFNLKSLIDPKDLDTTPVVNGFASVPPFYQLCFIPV
PLAP activator: PLAP enzyme activators, biochemical, luminescence, HTS | Alkaline phosphatase, placental type (Homo sapiens), P05187 | purified PLAP enzyme, luminescent substrate read-out; hits give high values | activation fold at 20 µM | 96,000 compounds, 1.2% hits | AID 696, 2007; in the data active = activation fold above about 2
CYP2C19 inhib: blockers of cytochrome P450 2C19 activity – biochemical, luminescence, ADME assay, primary screen; CYP2C19 Supersomes, luciferin-H EGE luminescence, 30 min; inhibition, % at 5 µM; 96,000 compounds, 21% hits; AID 778, 2007;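 active = CYP2C19 inhibition above a set limit at 5 µM in the primary screen, cut at about 50% in these data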;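 note: plate controls were negative control wells for no effect and 2.5 mM tranylcypromine positive control for full effect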
CYP2C9 inh: blockers of cytochrome P450 2C9 activity – biochemical, luminescence, ADME assay, primary screen | CYP2C9 Supersomes, luciferin-H conversion | 96,000 compounds, 20% hits | P11712 | inhibition, % at 5 µM;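 active = blocking of liver enzyme CYP2C9 beyond about 50% at 5 µM, limit read from the data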
* = called active by the depositor. Rows were chosen to be rich in hits. Some 31% of all compounds tested hit in one or more screens of this group.

SMILES | CYP2C9 act | CYP2C19 activ | PLAP activator | CYP2C19 inhib | CYP2C9 inh
Cc1ccc(CNc2oc(COc3ccccc3Cl)nc2C#N)cc1 | 0.4 | 0.7 | 0.8 | 30.0 | 61.4*
CSc1nc(Cl)c(Cc2ccc(OC(C)C)cc2)c(N2CCOCC2)n1 | 0.4 | 0.6 | 0.9 | 45.0 | 61.8*
O=C(Cn1cc(C(=O)COc2ccccc2)c2ccccc21)NCc1ccco1 | 0.2 | 0.6 | 1 | 38.8 | 78.0*
CC(C)Cc1nnc(NS(C)(=O)=O)s1 | 0.9 | 1 | 1.1 | -1.2 | 11.3
Nc1ccc(S(=O)(=O)c2cccc(N)c2)cc1 | 2.4* | 0.8 | 1 | 15.1 | -142.3
CC(=O)c1cc2c(cc1NC(=O)CCCC(=O)O)OCO2 | 1.2 | 1.2 | 0.9 | -22.7 | -16.0
CCOc1nc(S(=O)(=O)c2ccc(C)cc2)c(Cl)s1 | 1.4 | 0.2 | 1 | 83.2* | -35.4
CCCN1CCC(NC(=O)Nc2ccc(F)cc2F)CC1 | 1.1 | 1.1 | 1 | -8.8 | -5.6
O=C(/C=C/c1ccc([N+](=O)[O-])cc1)NCC1CCCO1 (stereo not given) | 1.2 | 1.1 | 0.9 | -12.4 | -15.9
COc1ccc(C(=O)C(OC(=O)c2ccc(C)c(NC(C)=O)c2)c2ccccc2)cc1 (stereo not given) | 0.4 | 0.6 | 1.5 | 41.2 | 62.0*
CC12CC(NC(=O)N1c1cccc(C(=O)Nc3ncn[nH]3)c1)c1ccccc1O2 (stereo not given) | 0.7 | 1 | 1.2 | 4.7 | 27.1
CCn1c(-c2ccccc2O)n[nH]c1=S | 1 | 0.6 | 1.7 | 35.3 | 4.1
N#CCC(=O)N/N=C/c1ccc(OS(=O)(=O)c2ccccc2)cc1 | 0.9 | 0.8 | 1 | 19.5 | 8.5
COc1ccc(N2CCn3c2nc2c3c(=O)n(CCc3ccccc3)c(=O)n2C)cc1 | 0.9 | 0.8 | 0.9 | 15.2 | 7.4
CCCCNC(=O)c1sc2ncnc(N3CCc4ccccc4C3)c2c1C | 0.1 | 0.8 | 0.8 | 18.5 | 94.1*
Cc1ccc(O)c(C(=O)c2cnn(-c3ccccc3)c2)c1 | 1.3 | 0.8 | 0.8 | 23.3 | -26.5
O=C(Nc1c(Cl)cc(Cl)cc1C(=O)NCc1cccnc1)c1ccc(Cl)cc1Cl | 1 | 1 | 0.8 | 3.2 | 4.8
O=C1c2ccccc2C(Nc2ccc(S(=O)(=O)N3CCCCCC3)cc2)N1Cc1ccco1 (stereo not given) | 0 | 0.6 | 1.4 | 36.5 | 97.0*
CCCOC(=O)c1cccc(NC(=O)C(C)(C)C)c1 | 0.4 | 0.2 | 1.2 | 79.0* | 59.4*
CCn1c(SCC(=O)Nc2nc3ccc(C)cc3s2)nc2c(c1=O)SC(C)C2 (stereo not given) | 0.2 | 0.3 | 1.2 | 69.4* | 77.3*
COc1cc(C(=O)N2CCN(c3ncnc4sc(C)c(C)c34)CC2)cc(OC)c1OC | 0.3 | 0.3 | 1.3 | 73.3* | 70.5*
S=c1[nH]ncn1-c1ccccn1 | 1.1 | 1 | 1 | -3.0 | -11.6
COc1cccc(NS(=O)(=O)CC23CCC(CC2=O)C3(C)C)c1 (stereo not given) | 0.9 | 0.4 | 1.1 | 58.8* | 6.2
CC(C)/C=C1\CCCCC1N(C)C(=O)NC(C)C (stereo not given) | 0.7 | 0.4 | 1.3 | 58.5* | 34.6
CCCC(=N)C1=C(O)CC(CC(C)SCC)CC1=O (stereo not given) | 0.3 | 0.2 | 0.8 | 82.5* | 66.4*
SMILES | CYP2C9 act | CYP2C19 activ | PLAP activator | CYP2C19 inhib | CYP2C9 inh
C=CCn1c(COc2ccc(CC)cc2)nnc1SC/C(O)=C(\C#N)c1nc2ccccc2[nH]1 | 0.6 | 0.9 | 1.3 | 12.2 | 41.7
CCOC(=O)c1cnc(-c2cccc(OC)c2)[nH]c1=O | 0.6 | 1 | 1.1 | 4.3 | 36.1
Cc1ccc(C(=O)Nc2ccc3nccnc3c2)cc1 | 0.9 | 0.9 | 0.9 | 8.5 | 7.8
Cn1c(C(=O)NCc2cccnc2)cc2sc(Cl)cc21 | 0.1 | 0 | 1.1 | 96.7* | 88.8*
CCc1nnc(NC(=O)CSc2nnnn2-c2cccc(C(=O)OC)c2)s1 | 0.3 | 0.7 | 1 | 33.0 | 67.8*
CCc1c(C)sc(NC(=O)c2cccs2)c1C(=O)OC(C)C | 0.4 | 0.5 | 1.2 | 50.7* | 64.3*
COc1cccc(CC(NC(C)=O)C(=O)NC2CCN(S(=O)(=O)c3cccc4ccccc34)CC2)c1 (stereo not given) | 1.6 | 0.7 | 1.4 | 29.6 | -61.9
O=C(Cc1cccs1)Nc1ccccc1NC(=O)Cc1cccs1 | 0.7 | 0.5 | 0.8 | 50.6* | 27.8
CCSc1nnc(N(CCC#N)CCC#N)s1 | 1.2 | 1.1 | 0.8 | -15.0 | -18.7
O=C(Nc1ccccc1)c1ccc(NCc2cccnc2)c(S(=O)(=O)N2CCOCC2)c1 | 0.4 | 0.5 | 1.4 | 53.7* | 55.9*
O=C1CCCc2c1cc(C(=O)Nc1ccc(Cl)cn1)c(=O)n2-c1ccccc1 | 0.2 | 0.8 | 1.6 | 16.2 | 78.1*
COc1ccc(S(=O)(=O)N(C)c2ccc(C(=O)NCCC(C)C)cc2)cc1 | 0.1 | 0.1 | 1.9 | 85.5* | 92.2*
O=C1CC(N2CCN(C(c3ccccc3)c3ccccc3)CC2)C(=O)N1Cc1ccc(N2CCCC2=O)cc1 (stereo not given) | 0.5 | 0.8 | 1.4 | 22.3 | 45.9
CCOC(=O)N1CCN(c2cc(NCCC(=O)O)c3c4c(onc24)-c2ccccc2C3=O)CC1 | 0.5 | 0.7 | 1.4 | 31.4 | 47.4
C=CCOc1cccc(C2c3c(oc4ccccc4c3=O)C(=O)N2c2ccccn2)c1 (stereo not given) | 0.6 | 0.6 | 0.8 | 37.5 | 37.6
CCCCn1c(CCNC(=O)c2cccs2)nc2ccccc21 | 0.8 | 0.4 | 1.2 | 62.6* | 21.3
S=c1oc(-c2ccncc2)nn1CCc1ccncc1 | 0.1 | 0 | 1 | 98.8* | 85.2*
C(=N\Nc1ncnc2sc3c(c12)CCC3)/c1cccs1 | 0.8 | 0.8 | 1.3 | 17.9 | 21.4
COC(=O)C1=C(C(=O)c2ccc(C)cc2)C(c2ccc(O)c(OC)c2)n2nnnc2N1 (stereo not given) | 0.3 | 0.9 | 0.9 | 6.2 | 68.8*
COc1ccc(OC)c(-c2nc(C)sc2CC(=O)O)c1 | 1.2 | 1.2 | 0.8 | -18.1 | -19.5
O=S(=O)(CCN(CCS(=O)(=O)C(F)(F)F)CC1CCCO1)C(F)(F)F (stereo not given) | 1.1 | 1 | 1 | 3.2 | -9.1
O=c1cc(-c2ccccc2)nc(N2CCN(Cc3ccc4c(c3)OCO4)CC2)[nH]1 | 0.5 | 0.6 | 1.2 | 37.7 | 48.4
COc1ccc(-c2noc(CSc3nnc(Cc4ccccc4)n3-c3ccc(Cl)cc3)n2)cc1 | 0.2 | 0.1 | 1.5 | 87.0* | 80.1*
COc1ccc(C(=O)Nn2cnc3ccccc3c2=O)c(OC)c1 | 1.1 | 0.8 | 1 | 23.5 | -6.2
COC(=O)c1cc(OC)c(OC)cc1NC(=S)N1CCN(c2ccccc2)CC1 | 0.5 | 0 | 1.4 | 99.9* | 53.8*
COCCCN1C(=O)c2ccc(C(=O)Nc3ccccc3OC)cc2C1=O | 2* | 0.7 | 1.1 | 34.8 | -99.7
CCSc1oc(-c2ccccc2)nc1S(=O)(=O)c1ccccc1 | 1.8 | 1 | 0.8 | 4.2 | -81.6

Source: PubChem BioAssay (Sanford-Burnham Center for Chemical Genomics)
